This passage reports binding signal results from PMC7862700, “An all-to-all approach to the identification of sequence-specific readers for epigenetic DNA modifications on cytosine”.

Holding throughout (test): DAPPL (digital affinity profiling via proximity ligation, sequencing); 10 mM Tris-HCl pH 7.5, 50 mM NaCl, 1 mM DTT, 4% glycerol, room temperature, 30 min; GST-TFs on glutathione beads, 16-mer random dsDNA library, 0.1% formaldehyde crosslink after washing; high values mean tight binding
Common to all, as to conditions: protein: recombinant; tags: N-terminal GST; dsDNA, one strand shown

One assay addresses T1, FLI1 (Homo sapiens, UniProt Q01543 1-452).
T1 sequence: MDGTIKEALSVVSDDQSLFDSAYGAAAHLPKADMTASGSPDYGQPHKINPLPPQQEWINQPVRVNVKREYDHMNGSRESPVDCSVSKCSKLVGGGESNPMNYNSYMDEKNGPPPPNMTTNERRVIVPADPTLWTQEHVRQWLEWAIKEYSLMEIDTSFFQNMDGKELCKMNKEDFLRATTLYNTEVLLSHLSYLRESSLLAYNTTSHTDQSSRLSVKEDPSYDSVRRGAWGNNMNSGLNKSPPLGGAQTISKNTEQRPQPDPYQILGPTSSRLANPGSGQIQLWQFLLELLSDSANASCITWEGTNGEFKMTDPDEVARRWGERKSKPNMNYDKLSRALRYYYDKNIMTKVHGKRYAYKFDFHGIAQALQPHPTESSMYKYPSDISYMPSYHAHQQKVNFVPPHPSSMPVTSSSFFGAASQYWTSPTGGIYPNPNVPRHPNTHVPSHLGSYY
The gist of the method:
(§1)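 Binding signal is each hexamer's read frequency for a factor divided by its frequency in the tag-only sample. The factors were GST-fused human transcription factors from yeast, captured on glutathione beads, DNA-barcoded and pooled with that sample. Pools were incubated with 200 nmole of a random double-stranded 16-mer DNA library in Tris/NaCl/DTT/glycerol buffer at room temperature for 30 min, then washed, crosslinked with 0.1% formaldehyde, proximity-ligated with BsaI/T4 ligase (1 h, 37 °C), PCR-amplified and sequenced on an Illumina NextSeq500.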

In a further assay the target is T2, ELK1 (Homo sapiens, UniProt P19419 1-428).
T2 sequence: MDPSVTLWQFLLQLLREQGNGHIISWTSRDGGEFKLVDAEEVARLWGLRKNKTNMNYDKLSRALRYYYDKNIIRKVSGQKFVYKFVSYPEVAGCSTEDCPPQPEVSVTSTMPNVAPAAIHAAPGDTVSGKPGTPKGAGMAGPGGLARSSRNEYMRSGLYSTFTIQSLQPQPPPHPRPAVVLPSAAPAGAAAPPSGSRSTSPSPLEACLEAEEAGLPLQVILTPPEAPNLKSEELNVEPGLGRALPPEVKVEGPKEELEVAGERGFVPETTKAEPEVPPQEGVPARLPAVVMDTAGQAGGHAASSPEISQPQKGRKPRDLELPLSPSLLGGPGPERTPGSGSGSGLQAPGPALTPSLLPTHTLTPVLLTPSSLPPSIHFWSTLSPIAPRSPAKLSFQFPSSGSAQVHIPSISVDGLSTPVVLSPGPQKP
The gist of the method: as §1

The target of the next assay is T3, GABPA (Homo sapiens, UniProt Q06546 1-454).
T3 sequence: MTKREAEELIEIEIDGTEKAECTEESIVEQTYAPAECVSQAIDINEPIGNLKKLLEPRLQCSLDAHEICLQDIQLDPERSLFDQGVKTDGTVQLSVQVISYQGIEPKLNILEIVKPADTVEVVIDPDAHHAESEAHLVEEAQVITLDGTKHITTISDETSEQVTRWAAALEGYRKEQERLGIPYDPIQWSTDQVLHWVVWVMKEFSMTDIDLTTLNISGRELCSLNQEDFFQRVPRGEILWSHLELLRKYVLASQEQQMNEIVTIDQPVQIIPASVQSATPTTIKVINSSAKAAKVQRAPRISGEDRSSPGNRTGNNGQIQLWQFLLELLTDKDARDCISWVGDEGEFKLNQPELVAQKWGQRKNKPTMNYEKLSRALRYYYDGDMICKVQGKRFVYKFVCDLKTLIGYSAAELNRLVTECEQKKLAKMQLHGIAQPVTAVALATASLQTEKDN
The gist of the method:
as §1

The next assay deals with T4, ERG (Homo sapiens, UniProt P11308 1-479).
T4 sequence: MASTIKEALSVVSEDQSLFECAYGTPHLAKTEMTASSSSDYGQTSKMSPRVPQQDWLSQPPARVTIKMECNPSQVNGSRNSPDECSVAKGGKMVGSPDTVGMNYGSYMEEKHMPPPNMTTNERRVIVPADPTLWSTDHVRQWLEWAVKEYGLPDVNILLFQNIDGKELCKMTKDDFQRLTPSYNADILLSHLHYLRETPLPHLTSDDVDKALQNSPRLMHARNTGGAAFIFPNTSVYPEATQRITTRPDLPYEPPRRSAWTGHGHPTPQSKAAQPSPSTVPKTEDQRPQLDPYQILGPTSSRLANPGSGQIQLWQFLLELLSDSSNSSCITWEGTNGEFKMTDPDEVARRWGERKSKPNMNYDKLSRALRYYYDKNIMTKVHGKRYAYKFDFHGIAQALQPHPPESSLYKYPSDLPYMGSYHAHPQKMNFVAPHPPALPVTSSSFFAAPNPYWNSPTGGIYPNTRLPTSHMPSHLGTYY
In outline: as §1

Another assay has as its target ELF1 (Homo sapiens, UniProt P32519 1-619). The gist of the method:
as §1

A further assay addresses T5, EHF (Homo sapiens, UniProt Q9NZC4 1-300).
T5 sequence: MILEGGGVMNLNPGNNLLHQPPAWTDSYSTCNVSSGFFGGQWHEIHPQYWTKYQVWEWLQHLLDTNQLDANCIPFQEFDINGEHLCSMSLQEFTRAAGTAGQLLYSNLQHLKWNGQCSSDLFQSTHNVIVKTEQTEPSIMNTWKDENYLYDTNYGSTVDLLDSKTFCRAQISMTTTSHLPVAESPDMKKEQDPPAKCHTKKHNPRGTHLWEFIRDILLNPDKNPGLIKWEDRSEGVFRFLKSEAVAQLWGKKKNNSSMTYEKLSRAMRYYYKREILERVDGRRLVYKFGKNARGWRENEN
The gist of the method: as §1

The next assay has as its target SPI1 (Homo sapiens, UniProt P17947 1-270). In outline: as §1
Another assay concerns the target SPIB (Homo sapiens, UniProt Q01892 1-262). The gist of the method:
as §1

For a further assay, the target named is T6, ELK3 (Homo sapiens, UniProt P41970 1-407).
T6 sequence: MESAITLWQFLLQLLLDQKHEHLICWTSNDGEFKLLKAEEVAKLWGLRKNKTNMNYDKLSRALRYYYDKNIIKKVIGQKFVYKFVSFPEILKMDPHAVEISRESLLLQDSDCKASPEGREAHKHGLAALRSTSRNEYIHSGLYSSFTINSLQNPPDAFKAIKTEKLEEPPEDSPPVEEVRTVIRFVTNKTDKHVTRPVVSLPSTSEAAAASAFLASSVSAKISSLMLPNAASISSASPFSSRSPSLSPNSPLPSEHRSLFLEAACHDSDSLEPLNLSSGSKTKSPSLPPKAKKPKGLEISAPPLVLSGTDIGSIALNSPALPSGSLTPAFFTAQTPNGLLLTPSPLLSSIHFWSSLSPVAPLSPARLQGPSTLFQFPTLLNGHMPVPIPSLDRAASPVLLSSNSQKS
In outline:
as §1

SPIB, sequence (Q01892 whole entry): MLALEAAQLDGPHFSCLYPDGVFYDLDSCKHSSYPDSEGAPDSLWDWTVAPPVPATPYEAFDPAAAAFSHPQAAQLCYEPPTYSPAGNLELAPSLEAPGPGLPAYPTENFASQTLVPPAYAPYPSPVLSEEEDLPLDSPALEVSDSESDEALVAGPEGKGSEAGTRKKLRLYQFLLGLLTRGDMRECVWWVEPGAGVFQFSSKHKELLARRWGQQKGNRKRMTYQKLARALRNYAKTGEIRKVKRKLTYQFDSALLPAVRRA
ELF1, sequence (P32519 whole entry): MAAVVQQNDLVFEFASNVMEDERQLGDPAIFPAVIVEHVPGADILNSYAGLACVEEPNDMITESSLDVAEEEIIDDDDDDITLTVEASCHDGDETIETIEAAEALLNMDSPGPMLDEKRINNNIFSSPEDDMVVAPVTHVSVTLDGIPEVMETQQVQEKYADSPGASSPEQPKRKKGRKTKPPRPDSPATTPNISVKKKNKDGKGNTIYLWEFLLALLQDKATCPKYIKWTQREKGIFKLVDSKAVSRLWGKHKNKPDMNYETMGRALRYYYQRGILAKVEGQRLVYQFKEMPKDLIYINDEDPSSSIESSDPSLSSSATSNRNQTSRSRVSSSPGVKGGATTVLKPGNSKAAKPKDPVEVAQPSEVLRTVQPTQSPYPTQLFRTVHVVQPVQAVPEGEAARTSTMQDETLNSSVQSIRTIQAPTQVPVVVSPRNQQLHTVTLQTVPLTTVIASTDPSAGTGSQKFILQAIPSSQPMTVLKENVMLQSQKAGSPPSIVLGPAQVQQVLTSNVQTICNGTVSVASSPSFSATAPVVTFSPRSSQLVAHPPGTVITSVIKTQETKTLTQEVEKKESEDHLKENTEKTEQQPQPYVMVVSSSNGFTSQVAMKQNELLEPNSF

Consider GCGCTT, for which the binding signal with FLI1 is 1.31 fold enrichment (6-mer frequency, TF over GST control); in the assay with ELK1, 1.36 fold enrichment (6-mer frequency, TF over GST control); with GABPA, 1.32 fold enrichment (6-mer frequency, TF over GST control); in the assay with ERG, 1.24 fold enrichment (6-mer frequency, TF over GST control); with ELF1 it was 1.31 fold enrichment (6-mer frequency, TF over GST control); with EHF, 1.31 fold enrichment (6-mer frequency, TF over GST control). For the same sequence, the binding signal with SPI1 is 1.2 fold enrichment (6-mer frequency, TF over GST control); in the assay with SPIB, 1.45 fold enrichment (6-mer frequency, TF over GST control); in the assay with ELK3, 1.31 fold enrichment (6-mer frequency, TF over GST control).
On to CCTTAA, for which the binding signal is 1.38 fold enrichment (6-mer frequency, TF over GST control) with FLI1; 1.24 fold enrichment (6-mer frequency, TF over GST control) with ELK1; 1.27 fold enrichment (6-mer frequency, TF over GST control) with GABPA; 1.31 fold enrichment (6-mer frequency, TF over GST control) in the assay with ERG; 1.35 fold enrichment (6-mer frequency, TF over GST control) with ELF1; 1.34 fold enrichment (6-mer frequency, TF over GST control) with EHF. Further, the binding signal with SPI1 was 1.4 fold enrichment (6-mer frequency, TF over GST control); with SPIB, 1.45 fold enrichment (6-mer frequency, TF over GST control); in the assay with ELK3 it was 1.2 fold enrichment (6-mer frequency, TF over GST control).
Take TTATTG: the binding signal is 1.24 fold enrichment (6-mer frequency, TF over GST control) with FLI1; 1.27 fold enrichment (6-mer frequency, TF over GST control) with ELK1; 1.28 fold enrichment (6-mer frequency, TF over GST control) with GABPA; 1.24 fold enrichment (6-mer frequency, TF over GST control) with ERG; 1.3 fold enrichment (6-mer frequency, TF over GST control) with ELF1; 1.29 fold enrichment (6-mer frequency, TF over GST control) with EHF. For the same sequence, the binding signal with SPI1 was 1.18 fold enrichment (6-mer frequency, TF over GST control); in the assay with SPIB it was 1.31 fold enrichment (6-mer frequency, TF over GST control); with ELK3, 1.38 fold enrichment (6-mer frequency, TF over GST control).
Consider TTGTGT, for which the binding signal in the assay with FLI1 is 1.25 fold enrichment (6-mer frequency, TF over GST control); with ELK1, 1.28 fold enrichment (6-mer frequency, TF over GST control); with GABPA, 1.15 fold enrichment (6-mer frequency, TF over GST control); with ERG it was 1.12 fold enrichment (6-mer frequency, TF over GST control); in the assay with ELF1, 1.18 fold enrichment (6-mer frequency, TF over GST control); with EHF, 1.08 fold enrichment (6-mer frequency, TF over GST control). In addition, the binding signal with SPI1 is 1.09 fold enrichment (6-mer frequency, TF over GST control); with SPIB, 1.25 fold enrichment (6-mer frequency, TF over GST control); with ELK3, 1.22 fold enrichment (6-mer frequency, TF over GST control).
CTTATT: the binding signal was 1.61 fold enrichment (6-mer frequency, TF over GST control) with FLI1; 1.39 fold enrichment (6-mer frequency, TF over GST control) in the assay with ELK1; 1.41 fold enrichment (6-mer frequency, TF over GST control) with GABPA; 1.53 fold enrichment (6-mer frequency, TF over GST control) with ERG; 1.5 fold enrichment (6-mer frequency, TF over GST control) with ELF1; 1.48 fold enrichment (6-mer frequency, TF over GST control) with EHF. Further, the binding signal in the assay with SPI1 was 1.61 fold enrichment (6-mer frequency, TF over GST control); in the assay with SPIB, 1.44 fold enrichment (6-mer frequency, TF over GST control); with ELK3, 1.59 fold enrichment (6-mer frequency, TF over GST control).
For TTACAC, the binding signal with FLI1 is 1.28 fold enrichment (6-mer frequency, TF over GST control); with ELK1, 1.26 fold enrichment (6-mer frequency, TF over GST control); with GABPA, 1.18 fold enrichment (6-mer frequency, TF over GST control); in the assay with ERG, 1.27 fold enrichment (6-mer frequency, TF over GST control); in the assay with ELF1 it was 1.3 fold enrichment (6-mer frequency, TF over GST control); in the assay with EHF, 1.39 fold enrichment (6-mer frequency, TF over GST control). Also, the binding signal with SPI1 was 1.13 fold enrichment (6-mer frequency, TF over GST control); with SPIB, 1.21 fold enrichment (6-mer frequency, TF over GST control); with ELK3, 1.31 fold enrichment (6-mer frequency, TF over GST control).
Regarding AAGAAA, the binding signal with FLI1 is 1.08 fold enrichment (6-mer frequency, TF over GST control); with ELK1 it was 1.14 fold enrichment (6-mer frequency, TF over GST control); with GABPA, 1.25 fold enrichment (6-mer frequency, TF over GST control); in the assay with ERG, 1.2 fold enrichment (6-mer frequency, TF over GST control); in the assay with ELF1, 1.15 fold enrichment (6-mer frequency, TF over GST control); with EHF, 1.18 fold enrichment (6-mer frequency, TF over GST control). Moreover, the binding signal in the assay with SPI1 was 1.22 fold enrichment (6-mer frequency, TF over GST control); in the assay with SPIB, 1.1 fold enrichment (6-mer frequency, TF over GST control); in the assay with ELK3 it was 1.22 fold enrichment (6-mer frequency, TF over GST control).
For TGTTAA, the binding signal with FLI1 is 1.11 fold enrichment (6-mer frequency, TF over GST control); with ELK1, 1.15 fold enrichment (6-mer frequency, TF over GST control); with GABPA, 1.17 fold enrichment (6-mer frequency, TF over GST control); with ERG, 1.11 fold enrichment (6-mer frequency, TF over GST control); with ELF1, 1.09 fold enrichment (6-mer frequency, TF over GST control); with EHF it was 1.03 fold enrichment (6-mer frequency, TF over GST control). The binding signal in the assay with SPI1 was 1.07 fold enrichment (6-mer frequency, TF over GST control); with SPIB, 1.13 fold enrichment (6-mer frequency, TF over GST control); with ELK3, 1.15 fold enrichment (6-mer frequency, TF over GST control).
